From PubChem BioAssay AID1117319 (Southern Research Institute, 2015)
Where “and” joins values, the source holds several entries; their conditions need not be identical. Equal values may be shown once. Screen size: about 260,000 compounds; about 1,500 (0.58%) were called active. Not shown: some 5% with an inconclusive outcome. Not all results are given here. Potency and affinity values are given separately. A number with no mark means an inactive call.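 The calls were made as follows: active = inhibition above a set limit at one or more doses, reproduced on every date tested; inconclusive = results disagree between test dates, or hit never tested in dose response; inactive = the rest.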

Molecular target: Virion infectivity factor (Human immunodeficiency virus type 1 group M subtype B (isolate BH10)) + Virion infectivity factor (Human immunodeficiency virus type 1 group M subtype B (isolate BRU/LAI)) + Virion infectivity factor (Human immunodeficiency virus type 1 group M subtype B (isolate PCV12)) + Virion infectivity factor (Human immunodeficiency virus type 1 group M subtype B (isolate HXB2)) + DNA dC->dU-editing enzyme APOBEC-3G (Homo sapiens) (UniProt P69720+P69721+P69722+P69723+Q9HC16)
Test: inhibitors of Vif binding to APOBEC3G peptide, primary screen, biochemical, TR-FRET, GST-Vif 1-94, biotin-A3G peptide, dose response retest (AID 1117319);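 also: Vif residues 1-94 fused to GST binding biotinylated APOBEC3G peptide 110-148; 0% = full assay without inhibitor and 100% = GST in place of GST-Vif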
Settings: active compounds read high

| SMILES | inhibition |
| --- | --- |
| CCC(C)[C@H](NC(=O)C1CCN(C(=O)[C@H](Cc2ccccc2)NC(=O)OC(C)(C)C)CC1)C(=O)O (stereo partly specified) | 7.73% |
| Cc1ccc(C(=O)NNC(=O)c2ccc3ccccc3c2)cc1 | 1.23% |
| O=C(c1ccc(S(=O)(=O)N2CCCCCC2)cc1)N1CCN(c2ccccn2)CC1 | -5.37% |
| Cc1cc(C(=O)N2CCc3c([nH]c4ccccc34)C2c2c(F)cccc2Cl)no1 (stereo unspecified) | -4.57% |
| O=C(Nc1ccc(S(=O)(=O)N2CCOCC2)cc1)c1cc(-c2ccccc2O)n[nH]1 | -5.69% |
| CSCCC(NS(=O)(=O)c1ccc(C)cc1)C(=O)NCC(C)(C)N1CCOCC1 (stereo unspecified) | 26.5% |
| CCOc1cc(C(=O)Oc2cc(C)[nH]c(=O)c2[N+](=O)[O-])cc(OCC)c1OCC | -2.15% |
| CC(C)C(=O)Nc1nnc(-c2ccco2)s1 | -4.43% |
| CCCC(=O)Nc1nnc(-c2ccco2)s1 | 5.96% |
| O=C(COC(=O)Cn1cnc2ccccc2c1=O)NCc1ccccc1 | -5.43% |
| Cc1nn(Cc2ccccc2)c(C)c1C(=O)OCC(=O)c1cc(C)n(CC(F)(F)F)c1C | 13.3% |
| COCCn1c(C)cc(C(=O)COC(=O)c2c(C)nn(Cc3ccccc3)c2C)c1C | 15.2% |
| C=CCOc1ccc(CNc2nccs2)cc1OC | -2.98% |
| Cn1nnnc1SCc1cc(=O)n2ccsc2n1 | 8.97% |
| COc1ccc(OCCNC(=S)Nc2cccc3ccccc23)cc1 | 2.41% |
| O=C(NC(NC(=S)Nc1cccc(C(=O)O)c1)C(Cl)(Cl)Cl)OCc1ccccc1 (stereo unspecified) | 16% |
| CCCCOC(=O)c1cc(C)nc2ccc(Br)cc12 | 10.8% |
| CC1=C(C(=O)Nc2ccccc2)C(c2ccco2)NC(=S)N1 (stereo unspecified) | -0.58% |
| CC1=C(C(=O)Nc2ccccc2)C(c2ccco2)NC(=O)N1 (stereo unspecified) | -0.31% |
| N#C/C(=C\c1cccs1)C(=O)N1CCOCC1 | 4.24% |
| CCOc1ccc(-n2cc(C(=O)NCCOC)c3cc(OC)c(OC)cc3c2=O)cc1 | -0.11% |
| CC1=CCC2C(=O)N(c3ccc4ccccc4n3)C(=O)C2C1 (stereo unspecified) | 3.04% |
| O=C(COC(=O)c1n[nH]c(=O)c2ccccc12)c1ccc(Cl)cc1 | -6% |
| COc1cc(C2CC(=O)c3c(O)cc(O)cc3O2)ccc1O (stereo unspecified) | 9.19% |

| SMILES | inhibition |
| --- | --- |
| COc1ccc([C@H]2CC(=O)c3c(O)cc(O)cc3O2)cc1O | 9.99% |
| O=[N+]([O-])c1cc2c(c(CSc3ncccn3)c1)OCOC2 | 1.34% |
| Cc1nnc(SCc2cc([N+](=O)[O-])cc3c2OCOC3)n(N)c1=O | 20.5% |
| COc1ccc(CCNC(=O)COc2coc(CN3c4ccccc4CC3C)cc2=O)cc1OC (stereo unspecified) | 3.96% |
| CCOC(=O)c1oc2ccc(/C=N/O)c(Cl)c2c1C | -0.46% |
| CC1CN(C(=O)COC(=O)c2cnc(Cl)c(Cl)c2)CC(C)O1 (stereo unspecified) | -12.2% |
| Nc1ncnc2c1ncn2[C@@H]1O[C@H](CNC(=O)[C@@H]2C[C@H](F)CN2)[C@@H](O)[C@H]1O | -0.68% |
| COc1cccc(CNc2ccc(F)c([N+](=O)[O-])c2)c1O | -12% |
| COCCCn1c(=NC(=O)c2ccncc2)c(C#N)cc2c(=O)n3cccc(C)c3nc21 | 3.9% and 7.65% |
| CCCCn1c(=NC(=O)c2ccc3c(c2)OCO3)c(C#N)cc2c(=O)n3cccc(C)c3nc21 | 6.53% |
| O=C(c1cccc(S(=O)(=O)N2CCc3ccccc32)c1)N1CCN(c2ccccn2)CC1 | -7.91% |
| Cc1cnc(C(=O)OCC(=O)Nc2cc(-c3cc(C)c(C)cc3C)nn2-c2ccccc2)cn1 | 3.14% |
| S=c1[nH]nc(-c2cc(-c3ccco3)[nH]n2)n1-c1ccccc1 | 4.55% |
| COc1ccccc1-n1c(-c2ccco2)n[nH]c1=S | -2.63% |
| COc1ccccc1-n1c(-c2cc(-c3ccc(F)cc3)n[nH]2)n[nH]c1=S | 0.73% |
| S=c1[nH]nc(-c2cc(-c3ccco3)[nH]n2)n1-c1cccc2ccccc12 | 16.8% |
| Cc1cc2c(cc1C)NC1=C(N2)OC(c2cccc(O)c2)C1=O (stereo unspecified) | 5.24% |
| NS(=O)(=O)c1ccc(CCNC(=O)CSc2ccsc2[N+](=O)[O-])cc1 | 4.39% |
| CC(=O)N1CCN(C(=O)CCNC(=O)c2ccc(Br)cc2)CC1 | 0.92% |
| CCN1CCN(c2nc3ccccn3c(=O)c2/C=C(\C#N)S(=O)(=O)c2ccccc2)CC1 | -0.55% |
| COC(=O)c1ccc(C(=O)NN)cc1 | -8.26% |
| Cc1cccc(NC(=O)Cc2ccc(F)cc2)c1 | -2.86% |
| Cc1ccc(NC(=O)CCc2nc(-c3cccs3)no2)c(Br)c1 | 0.83% |
| C(=C\c1ccc2ccccc2n1)/c1ccccc1 | 10.9% |

| SMILES | inhibition |
| --- | --- |
| Fc1ccccc1/C=C/c1ccc2ccccc2n1 | 1.57% |
| CN(C)c1c2ccccc2nc2c(F)c(F)c(F)c(F)c12 | -2.85% |
| Cc1c(N(C)C)nc2ccccc2c1N | -3.71% |
| CNC(=O)COc1coc(CN2CCN(c3cccc(Cl)c3)CC2)cc1=O | 6.04% |
| CCOC(=O)N/N=C(/c1ccccc1)C1CCCCC1 | -4.75% |
| CCOc1ccccc1OCC(=O)NC1CCCCC1 | -0.58% |
| CCN(C(=O)COC(=O)/C=C/c1cnc2ccccc2n1)c1ccccc1 | -2.53% |
| CCOCC(=O)OCC(=O)Nc1cc(OC)c([N+](=O)[O-])cc1C | 7.7% |
| COc1cccc(-c2nnc(SCC(=O)Nc3cc(C)ccc3OC)n2N)c1 | 3.89% |
| CCn1cc[n+](C)c1P(c1ccccc1)c1ccccc1 | 3.82% |
| COCCCn1c(=O)c2sccc2n2c(CCCC(=O)NCc3ccccc3OC)nnc12 | -3.09% |
| Cc1ccc([N+](=O)[O-])cc1S(=O)(=O)Nc1cccc(S(=O)(=O)NC2=NCCC2)c1 | 3.32% |
| O=[N+]([O-])c1ccc(Cl)c(S(=O)(=O)NC2=NCCC2)c1 | -7.04% |
| CC1(C)CC(=O)C=C(c2n[nH]nc2-c2ccc(F)c(F)c2)C1 | -13.9% |
| CCOC(=O)c1cc(-c2ccc(OC)cc2OC)nn1-c1ccc(C(=O)O)cc1 | 4.72% |
| CN1CCc2c(sc(NC(=O)c3ccc(S(=O)(=O)N4CCOCC4)cc3)c2C(N)=O)C1 | 18.7% |
| CC(C)N1CCc2c(sc(NC(=O)c3ccc(S(=O)(=O)N4CCOCC4)cc3)c2C(N)=O)C1 | -2.18% |
| Cc1c(C(=O)N(C)Cc2nc3ccccc3c(=O)[nH]2)oc2ccccc12 | -2.36% |
| Cc1ccc(C2CC(=O)C=C(NCC(C)C)C2)cc1 (stereo unspecified) | 3.68% |
| O=C1C=C(NCc2ccc(Cl)cc2)CC(c2ccco2)C1 (stereo unspecified) | 32.3% |
| O=C1C=C(Nc2ccc(Cl)cc2Cl)CC(c2ccco2)C1 (stereo unspecified) | 2.86% |
| Cc1ccc(NC2=CC(=O)CC(c3ccco3)C2)c(N)c1 (stereo unspecified) | 23.3% |
| Cc1ccnc(NC(=O)c2ccc3c(c2)OCO3)c1 | 4.65% |
| Cc1cc(C)c2c(c1)/C(=N\N=c1\sc3ccccc3n1C)C(=O)N2 | 0.52% |

| SMILES | inhibition |
| --- | --- |
| Cc1cccc2c1NC(=O)C2=O | 32.4% |
| COc1ccc(OC)c(NC(=O)CCN2CCCCC2)c1 | -3.02% |
| COc1ccc(OC)c(NC(=O)CCN2CCN(C)CC2)c1 | 2.28% |
| N#Cc1cccc(NC(=O)CSc2nnc(-c3n[nH]c4ccccc34)o2)c1 | -4.45% |
| Cc1cc(C(=O)COC(=O)c2ccccc2Br)c(C)n1CC1CCCO1 (stereo unspecified) | 30.3% |
| Cc1cc(C(=O)COC(=O)c2ccccc2O)c(C)n1CC1CCCO1 (stereo unspecified) | -14.1% |
| Cc1ccc(-n2nnnc2SCC(=O)c2cc(C)n(CC3CCCO3)c2C)cc1 (stereo unspecified) | -3.58% |
| Cc1cccc(-n2nnnc2SCC(=O)c2cc(C)n(CC3CCCO3)c2C)c1 (stereo unspecified) | 22.8% |
| CCn1c(C)cc(C(=O)CN2C(=O)c3ccccc3S2(=O)=O)c1C | 6.44% |
| CCCn1c(C)cc(C(=O)CN2C(=O)c3ccccc3S2(=O)=O)c1C | 0.72% |
| COc1ccc(OCC(=O)Nc2ccc(OC)c(S(=O)(=O)N3CCCCC3)c2)cc1 | -0.4% |
| N#CC1=C(S)N=C(N)C(c2nc(-c3ccccc3)cs2)C12CCCCC2 (stereo unspecified) | 13.7% |
| CCOC(=O)c1ccc(NC(=O)CSc2nnc(Cn3c(=O)sc4ccccc43)n2C)cc1 | -11.7% |
| O=C(CN(C(=O)CNS(=O)(=O)c1ccc(F)cc1)C1CCCC1)NCc1ccco1 | -8.82% |
| COC(=O)Cn1cnc2c(nnn2-c2ccc(OC)cc2)c1=O | -8.1% |
| O=C(/C=N/O)NCc1cccnc1 | -3.6% |
| O=C(N=C1SC2CS(=O)(=O)CC2N1c1ccc(Br)cc1)C1CCCO1 (stereo unspecified) | 2.67% |
| NC(=O)CN1C(=O)/C(=c2\sc3nc(=O)c(Cc4ccccc4)nn3c2=O)c2ccccc21 | -13.2% |
| COC(=O)c1cc(Br)c(=O)n(CC(C)C)c1 | 4.6% |
| CC(C)c1cc(C(=O)OCC(=O)NC2CC2)c(O)c(C(C)C)c1 | 1.52% |
| Nc1cc(C(=O)O)ccc1N1CCCCCC1 | 8.01% |
| NC(=O)c1cc(N)ccc1N1CCCCC1 | -6.02% |
| CC1CCCCN1c1ccc(N)cc1C(N)=O (stereo unspecified) | 0.06% |
| COC(=O)c1ccc(N2CCCCC2)c(N)c1 | 24.1% |
